T cruzi growth-1: T. cruzi intracellular proliferation inhibitors, primary screen, cell-based, beta-gal Tulahuen parasites, NIH3T3 host, luminescence; T. cruzi beta-gal in NIH3T3, GalScreen luminescence, 90 h; inhibition, % at 8.34 µM; 5.9% of 77,000 active; AID 624255, 2012;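 active = mean inhibition above about 93%, with at least 55% of replicates each passing it, limit read from the data, passing the limit was not always enough; inconclusive = only one of those two conditions holds; inactive = neither condition holds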
C diff growth: C. difficile growth inhibitors, primary screen, HTS; 0.25% of 86,000 active; AID 1259249, 2017; Clostridium difficile clinical isolate growth, OD600, 24 h; active compounds read low; growth activity, negative = inhibition, % at 16 µg/mL (by protocol);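 active = mean growth activity at or below -80% and every replicate also at or below -80%; inconclusive = mean at or below -80% but some replicate above -80%; inactive = mean growth activity above -80%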;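 also: 0% = DMSO wells and -100% = levofloxacin 16 µg/mL wells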
Pf Dd2 inh: P. falciparum Dd2 growth inhibitors, primary screen, SYBR Green fluorescence, single dose replicates. 72 h; active compounds read low. activity change, % at 10 µM. 2.3% of 94,000 active. AID 1159554, 2015; in the data active = activity change below about -80%; inconclusive = no clear call, values can overlap the other calls
T cruzi growth-2: T. cruzi intracellular proliferation inhibitors, confirmation, cell-based, NIH3T3 host, beta-gal parasite, luminescence, cherry-pick | shares compounds with T cruzi growth-1 | T. cruzi beta-gal in NIH3T3, GalScreen luminescence, 90 h | inhibition, % at 8.35 µM | 72% of 5,600 active | AID 651739, 2012;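 active = mean replicate inhibition above about 95% and at least 55% of replicates individually reaching it, limit read from the data; inconclusive = only one of the two criteria is met; inactive = neither criterion is met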
T cruzi growth-3: inhibitors of intracellular T. cruzi replication, confirmation, NIH3T3 host cells, beta-gal parasites, cherry-pick, set 2; 21% of 5,600 active; T. cruzi beta-gal in NIH3T3, GalScreen luminescence, 90 h; AID 651740, 2012; inhibition, % at 2.09 µM; shares compounds with T cruzi growth-1;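 active = mean inhibition above about 95%, with at least 55% of replicates also reaching it, limit read from the data; inconclusive = meets just one of the two conditions; inactive = meets neither condition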;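 also: plate controls were neutral control median for no effect and positive control median for full effect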
3T3 cytotox: cytotoxicity in mouse NIH/3T3 fibroblasts, confirmation, cytotoxicity control for T. cruzi proliferation inhibitor project, cell-based, cherry-pick, single point | shares compounds with T cruzi growth-1 | NIH/3T3 viability, CellTiter-Glo ATP luminescence, 90 h | cytotoxicity (signal decrease), % at 8.35 µM | 14% of 5,600 active;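 active = mean signal decrease across replicates above about 35% based on untreated-well scatter, with enough replicates individually passing, limit read from the data; inconclusive = no rule stated though some were filed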;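 also: 0% = median of neutral control wells and 100% = median of positive control wells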
3T3 cytotox 2: NIH/3T3 fibroblast cytotoxicity, confirmation, cytotoxicity control, cell-based, cherry-pick, single point, set 2. shares compounds with T cruzi growth-1. NIH/3T3 viability, CellTiter-Glo ATP luminescence, 90 h. inhibition, % at 24.9 µM. 56% of 5,600 active;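 active = mean loss of cell viability signal at or above a set limit, and enough replicates individually reaching it; inconclusive = meets only the mean limit or only the replicate share; inactive = meets neither condition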;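 also: 0% = median of neutral control wells and 100% = median of positive control wells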
Active calls of the source: *; u = inconclusive; x = no result given. Shown are actives, neighbours in structure and some others; about 6.7% of the full set was active somewhere.

SMILES | T cruzi growth-1 | C diff growth | Pf Dd2 inh | T cruzi growth-2 | T cruzi growth-3 | 3T3 cytotox | 3T3 cytotox 2
C[C@@H]1CN([C@@H](C)CO)C(=O)Cc2cc(NS(=O)(=O)c3cccs3)ccc2O[C@H]1CN(C)Cc1ccc(C(=O)Nc2ccccc2N)cc1 | 20.9 | -17.4 | -23.0 | x | x | x | x
C/C=C/c1ccc(C2[C@H]3CNC[C@@H]2N3Cc2cccc(C(F)(F)F)c2)cc1 (stereo partly specified) | x | 32.1 | -2.4 | x | x | x | x
C[C@H]1CN([C@@H](C)CO)C(=O)c2cc(NC(=O)C3CC3)ccc2O[C@H]1CN(C)C(=O)Nc1ccc(C(F)(F)F)cc1 | 19.2 | -1.1 | -33.3 | x | x | x | x
O=C(C[C@@H]1CC[C@H](NC(=O)Nc2ccccc2)[C@H](CO)O1)NCc1ccccn1 | 15.0 | -4.7 | -17.4 | x | x | x | x
C[C@@H]1CN([C@@H](C)CO)C(=O)c2cccc(NC(=O)c3ccncc3)c2O[C@H]1CN(C)Cc1ccc2c(c1)OCO2 | 102.6* | -2.9 | -8.5 | 96.8* | 91.7 | -2.7 | 26.8*
Cc1ccc(S(=O)(=O)N2CC[C@H]3[C@@H](CO)N(C)c4ccc(-c5ccccc5F)cc4[C@H]32)cc1 | 92.2 | 45.7 | 17.2 | x | x | x | x
C[C@@H]1CCCCO[C@H](CN(C)C(=O)Cc2ccccc2)[C@H](C)CN([C@H](C)CO)C(=O)c2cc(N(C)C)ccc2O1 | 8.2 | -1.0 | x | x | x | x | x
COc1ccc(NC(=O)Nc2ccc3c(c2)C(=O)N([C@@H](C)CO)C[C@@H](C)[C@H](CN(C)C(=O)Nc2ccc4c(c2)OCO4)OCCCC[C@@H](C)O3)cc1 | 40.0 | 6.7 | -0.4 | x | x | x | x
C[C@@H]1CN([C@H](C)CO)C(=O)c2cccc(NC(=O)c3ccncc3)c2O[C@H]1CN(C)Cc1ccc2c(c1)OCO2 | 98.4* | 0.3 | -7.3 | 91.3 | 74.0 | 22.7 | 24.8
Cc1cccc(S(=O)(=O)N(C)C[C@@H]2OCc3ccccc3-c3ccccc3C(=O)N([C@@H](C)CO)C[C@H]2C)c1 | 59.5 | x | -64.7 | x | x | x | x
O=C(Nc1ccc(F)cc1)N1CCCCN2[C@@H](CO)[C@@H](c3ccc(-c4ccccc4F)cc3)[C@@H]2C1 | 103.2* | 29.4 | -31.7 | 93.6 | 106.1* | 105.7* | 103.7*
COc1cccc(S(=O)(=O)N(C)C[C@@H]2Oc3cc(C#CCC(C)C)ccc3S(=O)(=O)N([C@@H](C)CO)C[C@@H]2C)c1 | u | 27.7 | -71.7 | u | 111.6* | 4.7 | 9.1
COc1cccc(S(=O)(=O)N(C)C[C@@H]2Oc3cc(C#CCC(C)C)ccc3S(=O)(=O)N([C@@H](C)CO)C[C@H]2C)c1 | 96.2* | 5.9 | u | 103.1* | 108.5* | 43.4* | 77.7*
CCC(=O)N1[C@H](CO)[C@H](c2ccc(C3=CCCCC3)cc2)[C@@H]1CNC1CCCC1 | x | 17.1 | -75.7 | x | x | x | x
CO[C@H]1CC[C@@H]2CCN(C)C(=O)[C@@H](C)[C@H](OC)CN(C)C(=O)c3cc(C#N)ccc3OC[C@H]1O2 | -33.9 | x | 7.6 | x | x | x | x
CCc1cnc(N2[C@H](C#N)[C@@H](c3ccc(C#Cc4ccccc4F)cc3)[C@@H]2CO)s1 | 100.4* | 5.6 | -52.7 | 100.1* | 107.1* | -25.4 | 84.9*
COc1ccccc1C#Cc1ccc2c(c1)O[C@H](CN(C)Cc1ccccc1)[C@@H](C)CN([C@@H](C)CO)S2(=O)=O | 121.2* | 7.3 | -56.9 | 98.6* | 111.0* | 11.4 | 99.5*
C[C@@H]1CCCCO[C@H](CN(C)S(=O)(=O)c2ccc(Cl)cc2)[C@H](C)CN([C@H](C)CO)C(=O)c2cc(NS(=O)(=O)c3ccc(Cl)cc3)ccc2O1 | 107.8* | 4.2 | -65.9 | 101.1* | 116.2* | 9.8 | -14.6
CNC[C@H]1Oc2c(NC(=O)c3ccc(-c4nccs4)cc3)cccc2C(=O)N([C@H](C)CO)C[C@H]1C | -15.7 | -0.1 | -35.8 | x | x | x | x
C[C@@H]1CCCCO[C@H](CN(C)C(=O)Nc2ccc(F)cc2)[C@H](C)CN([C@@H](C)CO)C(=O)c2cc(NC(=O)Nc3cccc4ccccc34)ccc2O1 | 102.4* | -5.0 | -39.4 | 110.2* | 81.0 | -20.1 | -4.7
O=C(C1CC1)N1CC2(C1)[C@@H](c1ccccc1)[C@@H](CO)N2Cc1ccc(Cl)cc1 | x | 2.1 | -26.9 | x | x | x | x
C[C@@H]1CN([C@H](C)CO)C(=O)c2cc(NS(=O)(=O)c3cccs3)ccc2O[C@@H](C)CCCCO[C@@H]1CN(C)CC1CC1 | 19.3 | -1.2 | -18.5 | x | x | x | x
CC(C)NC(=O)N(C)C[C@H]1Oc2c(NC(=O)C3CC3)cccc2C(=O)N([C@@H](C)CO)C[C@H]1C | -10.6 | 2.3 | 7.4 | x | x | x | x
CCCNC(=O)N1[C@@H](C#N)[C@H](c2ccc(-c3ccccc3F)cc2)[C@@H]1CO | 33.8 | -4.6 | -62.8 | x | x | x | x
C[C@H](CO)N1C[C@H](C)[C@@H](CN(C)C(=O)C2CCCCC2)Oc2cc(C3=CCCCC3)ccc2S1(=O)=O | 112.5* | -3.1 | -25.6 | 110.0* | 47.7 | 4.7 | 104.9*
SMILES | T cruzi growth-1 | C diff growth | Pf Dd2 inh | T cruzi growth-2 | T cruzi growth-3 | 3T3 cytotox | 3T3 cytotox 2
O=C(c1ccccn1)N1CC[C@@H]2[C@H](CO)Nc3ccc(-c4ccc(F)cc4)cc3[C@@H]21 | x | 2.0 | -42.6 | x | x | x | x
Cc1noc(C)c1S(=O)(=O)N(C)C[C@@H]1OCCCC[C@@H](C)Oc2ccc(NC(=O)C3CCCCC3)cc2C(=O)N([C@H](C)CO)C[C@H]1C | 4.9 | 7.8 | -61.4 | x | x | x | x
CN1c2ccc(-c3ccccc3F)cc2[C@H]2[C@H](CCN2S(=O)(=O)c2ccccc2F)[C@@H]1CO | 93.1 | -14.0 | -9.1 | x | x | x | x
C[C@@H]1CN([C@@H](C)CO)C(=O)c2cc(C3=CCCCC3)cnc2O[C@H]1CN(C)C(=O)Cc1ccncc1 | x | 2.3 | -18.7 | x | x | x | x
O=C(c1ccncc1)N1CC[C@H]2[C@H](CO)Nc3ccc(-c4ccc(F)cc4)cc3[C@H]21 | 98.7* | 10.1 | 26.4 | 94.2 | 34.3 | -12.1 | 3.0
CCCNC[C@@H]1[C@@H](c2ccc(C3=CCCCC3)cc2)[C@@H](CO)N1C(=O)C1CCC1 | x | 8.9 | -72.9 | x | x | x | x
CC(C)C#Cc1ccc2c(c1)O[C@H](CN(C)C(=O)c1cccc(F)c1)[C@H](C)CN([C@H](C)CO)S2(=O)=O | 111.1* | 15.9 | -52.7 | 103.6* | 52.4 | 22.4 | 39.2*
Cc1noc(C)c1NC(=O)Nc1ccc2c(c1)C(=O)N([C@@H](C)CO)C[C@H](C)[C@@H](CN(C)Cc1ccncc1)O2 | x | -1.5 | 10.0 | x | x | x | x
CCS(=O)(=O)N1CC2(CN(C)[C@@H](CO)c3c2c2ccc(OC)cc2n3C)C1 | x | 2.3 | 8.6 | x | x | x | x
CCCC#Cc1cnc2c(c1)C(=O)N([C@@H](C)CO)C[C@H](C)[C@H](CN(C)Cc1ccncc1)O2 | 58.8 | x | -2.8 | x | x | x | x
